Experimental findings from PubChem BioAssay (NCI) are described below.

Holding throughout (assay): NCI-60 one-dose screen, 48 h (100 = growth as untreated, 0 = no growth, -100 = all killed)
Common to all, as to conditions: 10 µM unless noted

The subject of experiment [1] is HCT-15 colon.
In experiment [2] the test system is HT29 colon.
The test system of experiment [3] is SNB-75 CNS.
For experiment [4], the system named is SNB-19 CNS.
Experiment [5] deals with U251 CNS.
In experiment [6] the test system is PC-3 prostate.
The test system of experiment [7] is SK-MEL-5 melanoma.
Experiment [8] relates to UACC-62 melanoma.
Experiment [9] deals with LOX IMVI melanoma.
For experiment [10], the system named is SK-MEL-28 melanoma.
The subject of experiment [11] is SK-MEL-2 melanoma.
For experiment [12], the system named is EKVX NSCLC.
Experiment [13] deals with SN12C renal.
The subject of experiment [14] is UO-31 renal.
In experiment [15] the test system is TK-10 renal.
Experiment [16] relates to ACHN renal.
In experiment [17] the test system is CAKI-1 renal.
The subject of experiment [18] is CCRF-CEM leukemia.
Experiment [19] concerns MOLT-4 leukemia.

The structures appear in SMILES notation. This is part of a sample that, as a whole, favours compounds with a hit. Of some 83,000 tested, about 20% had one in any assay.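 Step 1: grow cells in 96-well plates. Step 2: add test compound at a single concentration. Step 3: incubate 48 h. Step 4: record percent growth.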 Unmarked numbers belong to inactive results. The source made the active and inactive calls. How the source made its calls: active means growth percent below 10; inactive means the rest.

With `CCNC(=O)Oc1ccc(/C(=C(\C)c2ccccc2)c2ccc(OCCCN(C)C)cc2)cc1`, the growth in experiment [1] was 52.1%; in experiment [2], 9.13% (active); in experiment [3], 90.9%; in experiment [4] it was 88.3%; in experiment [5], 66.3%; in [6], 73.3%. In addition, the growth in experiment [7] was 80.9%; in [8] it was 76.1%; in experiment [9], 67.1%; in [10], 58%; in experiment [11], 97.2%; in experiment [12], 84%. The growth in [13] is 81.1%; in [14], 55.4%; in experiment [15], 84.5%; in experiment [16] it was 98.1%; in experiment [17], 84.3%; in [18] it was 82.7%. The growth in experiment [19] was 65.8%.

Take `CC1(C)CC(O)CCCCCCOc2c(CN)cccc2NC(=O)c2nc(cnc2N)-c2ccc(cc2)S1(=O)=O` (configuration not stated): the growth in experiment [1] was -14.4% (active); in experiment [2] it was 9.7% (active); in [3], 53.7%; in experiment [4], 8.06% (active); in experiment [5] it was -26.6% (active); in experiment [6], 22.6%. In addition, the growth in [7] was -31.7% (active); in experiment [8], 41.3%; in [9], 13%; in experiment [10] it was 43.4%; in experiment [11], 25.4%; in experiment [12], 86.2%. Moreover, the growth was 20.1% in experiment [13]; 27.8% in experiment [14]; 34.7% in [15]; 24.7% in [16]; 18.1% in experiment [17]; -8.71% (active) in experiment [18]. The growth in experiment [19] was 2.43% (active).

Turning to `Cc1c(C(=O)NCCC(=O)NO)sc2ncnc(Nc3ccc(NC(=O)Nc4cccc(C(F)(F)F)c4)cc3)c12`, the growth is 101% in experiment [1]; 110% in experiment [2]; 78.8% in [3]; 93.6% in [4]; 80.2% in experiment [5]; 100% in [6]. Moreover, the growth is 97.1% in experiment [7]; 99.6% in [8]; 94.5% in experiment [9]; 110% in [10]; 109% in [11]; 90.8% in experiment [12]. Also, the growth is 100% in experiment [13]; 87.1% in experiment [14]; 140% in [15]; 102% in [16]; 99.3% in experiment [17]; 98.8% in experiment [18]. Besides, the growth in [19] is 106%.

With `N#Cc1cc(-c2nc3ccccc3s2)c(=O)n(NS(=O)(=O)c2ccccc2)c1N`, the growth in experiment [1] is 108%; in [2] it was 107%; in [3], 73.1%; in experiment [4], 103%; in [5], 102%; in [6], 102%. The growth in [7] is 101%; in [8] it was 97.1%; in [9], 99.4%; in [10], 121%; in experiment [11], 104%; in experiment [12] it was 101%. The growth in experiment [13] is 99.9%; in experiment [14] it was 72.7%; in experiment [15] it was 137%; in experiment [16], 99.5%; in [17] it was 81.8%; in [18], 105%. In addition, the growth in experiment [19] was 107%.

Consider `CCCCCC(=O)Oc1ccc(/C(=C(/C)Cc2ccc(OC)cc2)c2ccc(OCCCN(C)C)cc2)cc1`, for which the growth is 24.6% in experiment [1]; 10.8% in experiment [2]; 77% in [3]; 84.1% in experiment [4]; 56.2% in [5]; 86.2% in experiment [6]. The growth in experiment [7] is 63.5%; in experiment [8], 47.7%; in experiment [9] it was 50.7%; in experiment [10] it was -1.63% (active); in experiment [11] it was 114%; in experiment [12], 88.7%. The growth in [13] was 79.5%; in experiment [14] it was 58.6%; in experiment [15], 100%; in [16], 91.9%; in experiment [17], 78.3%; in experiment [18], 68.1%. Besides, the growth in experiment [19] was 53.5%.

With `CCCCOc1ccc(/C(C)=N/Nc2cc(C)nc3ccc(Br)cc23)cc1`, the growth is 7.75% (active) in experiment [1]; 45.1% in experiment [2]; 103% in experiment [3]; 91.9% in [4]; 31.9% in experiment [5]; 80.3% in [6]. Moreover, the growth in [7] was 96.7%; in experiment [8], 98.5%; in experiment [9], 33.9%; in experiment [10], 106%; in [11], 108%; in [12], 88.2%. In addition, the growth was 82.5% in experiment [13]; 67.7% in experiment [14]; 112% in [15]; 103% in [16]; 82.9% in experiment [17]; 64.6% in [18]. For the same molecule, the growth in experiment [19] is 83.5%.

As to `CC1=CCC(OC(=O)C(C)(O)CCC(O)(C(=O)OC2(C)C=CC(O)(C(C)C)CC2)C(C)C)(C(C)C)CC1` (configuration not stated), the growth is 103% in experiment [1]; 104% in [2]; 92.5% in experiment [3]; 102% in experiment [4]; 98.3% in experiment [5]; 113% in experiment [6]. The growth is 101% in [7]; 98.1% in [8]; 101% in experiment [9]; 114% in experiment [10]; 108% in experiment [11]; 99% in [12]. Further, the growth is 98.9% in experiment [13]; 88.6% in [14]; 95.6% in experiment [15]; 111% in [16]; 95% in experiment [17]; 102% in experiment [18]. Moreover, the growth in experiment [19] is 109%.

In the case of `COc1cc2c(cc1OC)C(=O)/C(=C/c1cc(C)c(O)c(C)c1)S2`, the growth in experiment [1] was 18.7%; in experiment [2] it was 83.2%; in experiment [3], 24%; in experiment [4], 38.7%; in experiment [5] it was 27.2%; in [6] it was 38.4%. For the same molecule, the growth was 21.3% in experiment [7]; 43.3% in experiment [8]; 44.2% in experiment [9]; 65% in experiment [10]; 42.6% in experiment [11]; 40.8% in [12]. Also, the growth in [13] was 50.4%; in experiment [14], 54.8%; in experiment [15] it was 66%; in experiment [16], 45.3%; in [17], 43.9%; in experiment [18], 17.1%. Also, in experiment [19], the growth was 24.5%.
